A short description of test [1]: qHTS for differential inhibitors of proliferation of Plasmodium falciparum line HB3 (AID 1886).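 Also: parasites grown with compound for 72 h before SYBR Green readout.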 Also: potency is read from the fitted curve at half-maximal effect. Particulars: Potency: Plasmodium falciparum HB3 proliferation inhibition.
Test [2] addresses Ferritin light chain (Equus caballus) (UniProt P02791). As to the kind of experiment: qHTS Validation Assay for Identification of Novel General Anesthetics (AID 2323). Also: series mostly up to about 77 µM. The method, boiled down: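 Competitive displacement of profluorescent 1-aminoanthracene (1-AMA, 50% saturated solution in PBS) from 10 uM horse-spleen apoferritin. Compounds incubated 10 min at room temperature; fluorescence read at 380 nm excitation/535 nm emission, normalized to free 1-AMA and complex, fitted with four-parameter Hill equation.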

A short description of test [3]: Cytometric Cell-Based qHTS for Inhibitors of the mTORC1 Signaling Pathway in MEF (Tsc2-/-, p53-/-) Cells (AID 2660).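 Also: Tsc2 and p53 null MEFs carrying empty vector with compound for 24 h; percent of cells above a phospho-rpS6 to PI ratio cutoff in each well; series mostly up to about 38 µM.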 The method, boiled down: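 Cells are plated, treated with compound for 24 hrs at 37 degree Celsius, then fixed, blocked and immunostained for phospho-rpS6 Ser235/236. Propidium iodide counterstain follows. Per-well % positive cells is derived from the PI-normalized phospho-S6 signal.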

A short description of test [4]: High Content Imaging Cell-Based qHTS for Inhibitors of the mTORC1 Signaling Pathway in MEF (Tsc2-/-, p53-/-) Cells (AID 2666).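 Also: percent of cells scored positive for phospho-rpS6 Ser235/236 immunostaining by imaging.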 Put shortly:
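MEF Tsc2-/- p53-/- (empty vector), DMEM/10% FBS; cpd 24 h 37 °C; PFA fix, Alexa-488 p-rpS6 S235/236 Ab, Hoechst; imaged; rapamycin-defined inhibition; % positive cells/well.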

The nature of test [5]: High Content Imaging Cell-Based qHTS for Inhibitors of the mTORC1 Signaling Pathway in MEF Cells (AID 2667). Also: potency is read from the fitted curve at half-maximal effect. Put shortly: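 Read-out is the share of phospho-rpS6-positive cells per well, from Hoechst-normalized Alexa-488 Ser235/236 staining imaged on IN Cell. Cells: WT Tsc2-expressing Tsc2-/-, p53-/- MEFs exposed to compound for 24 hrs.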
Test [6] can be described thus: Cytometry Cell-Based qHTS for Inhibitors of the mTORC1 Signaling Pathway in MEF cells (AID 2668). Also: potency is read from the fitted curve at half-maximal effect. The method, boiled down:
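WT MEFs (Tsc2-/-, p53-/- stably re-expressing WT Tsc2) in DMEM + 10% FBS received compounds 24 hrs after plating, for 24 hrs at 37 degree Celsius. Fixed cells stained with Alexa-488 anti-phospho-rpS6 Ser235/236 and propidium iodide; laser-scanning cytometry read-out.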

A short description of test [7]: Validation screen for small molecules that induce DNA re-replication in MCF 10A normal breast cells (AID 463097). Also: nearly all actives have a fitted effect of over 60% in size. Also: potency is read from the fitted curve at half-maximal effect. Put shortly: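 Readout: Hoechst nuclear fluorescence intensity, 405 ex / 500-530 em, by scanning plate imager; re-replication scored as increase in nuclei with elevated DNA content. Cells exposed to compound 48 hr, 37 C, 5% CO2 beforehand.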
Test [8] has as its target Ubiquitin carboxyl-terminal hydrolase 2 (Homo sapiens) (UniProt O75604). Put plainly: qHTS Validation Assay for Inhibitors of Ubiquitin-specific Protease USP2a Using CHOP2 as the Reporter (AID 463106). Put shortly: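 Fluorescence read-out at Ex 485nm/Em 531nm after 60min RT, following addition of 25nM Ub-CHOP2 plus 25nM reporter substrate to USP2 core (10nM) pretreated 30min with compound. Data normalized to NEM full inhibition; concentration-response curves fitted.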

Test [9] has as its target DNA polymerase III PolC-type (Bacillus subtilis (strain 168)) (UniProt P13267). As to the kind of experiment: qHTS Validation Assay for the Inhibitors of DNA Replication in Gram-Positive Bacteria (AID 485295).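 Also: PicoGreen fluorescence of double-stranded DNA made on primed circular M13 template; series mostly up to about 57 µM.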 Put shortly:
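Reconstituted B. subtilis holoenzyme (Pol III, beta clamp, SSB, primase) was preincubated with compound at room temperature, then given single-stranded circular M13Gori plus dNTPs and NTPs. EDTA-containing PicoGreen stopped the reaction, and dsDNA product was read by fluorescence.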

The target of test [10] is Tumor susceptibility gene 101 protein (Homo sapiens) (UniProt Q99816). Put plainly: qHTS Validation Assay for Iinhibitors of HIV-1 Budding by Blocking the Interaction of PTAP/TSG101 (AID 485342; calls by dose curve). Put shortly:
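Tsg101 binding domain (10 uM final) in pH 7.5 HEPES/NaCl/Tween 20/EDTA/TCEP buffer was mixed with pin-transferred compounds, then FITC-labeled PTAP peptide (50 nM final) was added; after 20 min at r.t., fluorescence polarization was read.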

For test [11], the target named is Beta-2 adrenergic receptor (Homo sapiens) (UniProt P07550). As to the kind of experiment: qHTS validation assay of beta-arrestin-biased ligands of beta2-adrenergic receptor (AID 485366). Put shortly: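 Compound series up to 46 microM applied to beta2-AR/beta-arrestin Tango cells, 18 hr, 37 degrees C, 5% CO2. Read-out: tTA-driven luciferase luminescence, converted to %Activity; concentration-response curves assigned curve classes.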

Test [12] concerns the target ATP-dependent 6-phosphofructokinase (Trypanosoma brucei brucei) (UniProt O15648). Put plainly: qHTS Validation Assay to Find Inhibitors of T. brucei phosphofructokinase (AID 485368). Particulars: outcome: dose series up to 57.5 µM. The method, boiled down:
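qHTS format, up to 57 uM. PFK 1.25 nM; F6P 0.5 mM; ATP 0.1 mM; 5 mM MgCl2, 0.01% Tween20, 0.1% BSA; 0.1 M TEA pH 8.0; 45 min RT; ADP-Glo readout; no-enzyme control = full inhibition.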

Test [13] is described as follows: Quantitative high throughput screen for delayed death inhibitors of the malarial parasite plastid, 96 hour incubation (AID 488745). Also: nearly all actives have a fitted effect of over 70% in size. Also: potency is read from the fitted curve at half-maximal effect. The method, boiled down:
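Readout is firefly luciferase luminescence from an integrated reporter in P. falciparum; lower signal marks inhibited growth. Cultures at 2% hematocrit and 0.1% parasitemia were treated with compound across two generations (96 h, 37 C, 5% CO2).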

The nature of test [14]: Quantitative high throughput screen for delayed death inhibitors of the malarial parasite plastid, 48 hour incubation (AID 488752). Also: nearly all actives have a fitted effect of over 65% in size. Also: potency is read from the fitted curve at half-maximal effect. The method, boiled down: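 First, compound was pinned into RPMI 1640 medium containing 0.5% Albumax. Next, reporter-parasite-infected erythrocytes were added to 2% hematocrit and 0.1% parasitemia. After 48 h at 37 C under 5% CO2, luciferase detection reagent was added and luminescence read.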

Test [15] addresses Thioredoxin reductase 1, cytoplasmic (Rattus norvegicus) (UniProt O89049). Put plainly: qHTS Assay for Substrates of Mammalian Selenoprotein Thioredoxin Reductase 1 (TrxR1) (AID 488772).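 Also: series mostly up to about 57 µM; a drop in NADPH fluorescence below the no-compound background marks a TrxR1 substrate.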 Put shortly:
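In this dual-purpose format, potential substrates are identified from the first fluorescence read after selenite addition, not from the 8-minute delta. Rat enzyme is preincubated with NADPH and then with compound at ~22 deg C.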

The target of test [16] is ATP-dependent DNA helicase Q1 (Homo sapiens) (UniProt P46063). As to the kind of experiment: qHTS Validation Assay for Inhibitors of RecQ-Like Dna Helicase 1 (RECQ1) (AID 2353). The method, boiled down:
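RECQ1T1 50 nM; forked duplex (20 bp + 30-nt ss tails) 200 nM, ATP 2 mM final; pH 8.0, 2 mM MgCl2, 2.5 ug/ml poly(dI-dC); 15 min compound preincubation; discontinuous kinetic read over 2 h at RT.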

Test [17] addresses RecQ-like DNA helicase BLM (Homo sapiens) (UniProt P54132). Put plainly: qHTS Validation Assay for Inhibitors of Bloom's syndrome helicase (BLM) (AID 2364). Put shortly:
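50 nM BLM preincubated 15 min at room temperature with compound in pH 8.0 Tris buffer containing 2.5 ug/ml poly(dI-dC); started with 200 nM TAMRA/BHQ-2 forked duplex and 2 mM ATP (final). Unwinding read as TAMRA fluorescence increase, two reads 2 h apart.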

Test [18] in a line: qHTS Validation Assay to Find Inhibitors of Chronic Active B-Cell Receptor Signaling (AID 485345; active = well fitted curve in the direction sought with a large enough effect in the main read-out, with a control signal flat, not every such curve was filed as active). Put shortly: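 TMD8 ABC-DLBCL cells stably carrying doxycycline-inducible IkappaBalpha–green luciferase fusion plus unfused red luciferase; compounds 46 uM to 3 nM, 4 h at 37C with doxycycline. Corrected green/red luminescence ratio normalized to 10 uM MG-132 and basal cell wells; curves fitted.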

The text below walks through data of PubChem BioAssay (NCATS).

Results filed as inconclusive are left out. Activity calls are given as the source filed them. Unless noted, calls follow the shape of the dose curve; as a rule, active = well fitted curve in the direction sought with a large enough effect; inconclusive = small, poorly fitted or top-dose-only effect, or another doubt; inactive = no such curve, though single readings can be large; an effect the other way counts as inactive or inconclusive.

Chain of Thioredoxin reductase 1, cytoplasmic (Rattus norvegicus) (O89049 whole entry, looked up): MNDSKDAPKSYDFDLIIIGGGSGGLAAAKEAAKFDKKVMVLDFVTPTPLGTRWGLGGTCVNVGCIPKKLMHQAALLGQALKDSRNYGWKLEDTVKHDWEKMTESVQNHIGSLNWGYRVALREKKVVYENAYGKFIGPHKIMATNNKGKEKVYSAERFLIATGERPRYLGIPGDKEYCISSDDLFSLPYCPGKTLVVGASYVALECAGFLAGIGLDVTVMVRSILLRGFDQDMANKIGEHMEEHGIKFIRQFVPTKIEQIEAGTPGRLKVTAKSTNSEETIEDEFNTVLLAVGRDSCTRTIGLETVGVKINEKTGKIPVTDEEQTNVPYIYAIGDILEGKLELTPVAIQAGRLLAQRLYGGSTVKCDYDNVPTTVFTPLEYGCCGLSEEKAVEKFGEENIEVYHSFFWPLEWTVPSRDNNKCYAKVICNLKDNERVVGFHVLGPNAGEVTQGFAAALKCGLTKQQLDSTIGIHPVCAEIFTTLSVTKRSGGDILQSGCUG
Chain of Ferritin light chain (Equus caballus) (P02791 2-175 limits assumed): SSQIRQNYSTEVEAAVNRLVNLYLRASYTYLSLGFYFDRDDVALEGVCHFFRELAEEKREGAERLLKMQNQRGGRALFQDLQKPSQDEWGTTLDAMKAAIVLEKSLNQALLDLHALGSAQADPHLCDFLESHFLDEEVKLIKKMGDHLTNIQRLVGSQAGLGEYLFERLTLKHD
Chain of Ubiquitin carboxyl-terminal hydrolase 2 (Homo sapiens) (O75604 whole entry, looked up): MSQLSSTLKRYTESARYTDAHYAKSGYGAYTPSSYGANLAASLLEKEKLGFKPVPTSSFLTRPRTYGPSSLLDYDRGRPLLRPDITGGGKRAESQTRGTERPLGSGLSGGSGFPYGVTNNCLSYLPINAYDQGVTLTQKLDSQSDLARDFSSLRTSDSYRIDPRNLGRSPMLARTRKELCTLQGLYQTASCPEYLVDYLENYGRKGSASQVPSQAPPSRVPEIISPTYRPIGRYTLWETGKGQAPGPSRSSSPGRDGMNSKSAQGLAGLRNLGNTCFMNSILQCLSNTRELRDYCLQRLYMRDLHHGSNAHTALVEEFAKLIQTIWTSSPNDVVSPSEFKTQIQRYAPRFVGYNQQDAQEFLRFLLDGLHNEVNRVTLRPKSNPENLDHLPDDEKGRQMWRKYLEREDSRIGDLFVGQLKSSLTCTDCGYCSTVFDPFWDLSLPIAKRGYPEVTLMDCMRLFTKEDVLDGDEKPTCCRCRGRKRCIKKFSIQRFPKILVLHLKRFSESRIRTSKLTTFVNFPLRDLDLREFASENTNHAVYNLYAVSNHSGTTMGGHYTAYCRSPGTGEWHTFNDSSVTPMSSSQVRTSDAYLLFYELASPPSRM
Chain of Beta-2 adrenergic receptor (Homo sapiens) (P07550 whole entry, looked up): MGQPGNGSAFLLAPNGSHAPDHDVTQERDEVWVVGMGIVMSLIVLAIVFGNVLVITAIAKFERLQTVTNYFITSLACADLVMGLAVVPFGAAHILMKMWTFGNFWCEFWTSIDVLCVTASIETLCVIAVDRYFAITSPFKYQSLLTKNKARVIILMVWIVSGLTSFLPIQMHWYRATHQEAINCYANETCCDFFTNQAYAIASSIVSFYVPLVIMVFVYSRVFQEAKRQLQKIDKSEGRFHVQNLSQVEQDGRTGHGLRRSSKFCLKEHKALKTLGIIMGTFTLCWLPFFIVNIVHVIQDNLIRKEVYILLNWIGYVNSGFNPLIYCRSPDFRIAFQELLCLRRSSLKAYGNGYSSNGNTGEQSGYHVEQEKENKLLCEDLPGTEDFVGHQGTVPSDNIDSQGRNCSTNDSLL
Chain of RecQ-like DNA helicase BLM (Homo sapiens) (P54132 whole entry, looked up): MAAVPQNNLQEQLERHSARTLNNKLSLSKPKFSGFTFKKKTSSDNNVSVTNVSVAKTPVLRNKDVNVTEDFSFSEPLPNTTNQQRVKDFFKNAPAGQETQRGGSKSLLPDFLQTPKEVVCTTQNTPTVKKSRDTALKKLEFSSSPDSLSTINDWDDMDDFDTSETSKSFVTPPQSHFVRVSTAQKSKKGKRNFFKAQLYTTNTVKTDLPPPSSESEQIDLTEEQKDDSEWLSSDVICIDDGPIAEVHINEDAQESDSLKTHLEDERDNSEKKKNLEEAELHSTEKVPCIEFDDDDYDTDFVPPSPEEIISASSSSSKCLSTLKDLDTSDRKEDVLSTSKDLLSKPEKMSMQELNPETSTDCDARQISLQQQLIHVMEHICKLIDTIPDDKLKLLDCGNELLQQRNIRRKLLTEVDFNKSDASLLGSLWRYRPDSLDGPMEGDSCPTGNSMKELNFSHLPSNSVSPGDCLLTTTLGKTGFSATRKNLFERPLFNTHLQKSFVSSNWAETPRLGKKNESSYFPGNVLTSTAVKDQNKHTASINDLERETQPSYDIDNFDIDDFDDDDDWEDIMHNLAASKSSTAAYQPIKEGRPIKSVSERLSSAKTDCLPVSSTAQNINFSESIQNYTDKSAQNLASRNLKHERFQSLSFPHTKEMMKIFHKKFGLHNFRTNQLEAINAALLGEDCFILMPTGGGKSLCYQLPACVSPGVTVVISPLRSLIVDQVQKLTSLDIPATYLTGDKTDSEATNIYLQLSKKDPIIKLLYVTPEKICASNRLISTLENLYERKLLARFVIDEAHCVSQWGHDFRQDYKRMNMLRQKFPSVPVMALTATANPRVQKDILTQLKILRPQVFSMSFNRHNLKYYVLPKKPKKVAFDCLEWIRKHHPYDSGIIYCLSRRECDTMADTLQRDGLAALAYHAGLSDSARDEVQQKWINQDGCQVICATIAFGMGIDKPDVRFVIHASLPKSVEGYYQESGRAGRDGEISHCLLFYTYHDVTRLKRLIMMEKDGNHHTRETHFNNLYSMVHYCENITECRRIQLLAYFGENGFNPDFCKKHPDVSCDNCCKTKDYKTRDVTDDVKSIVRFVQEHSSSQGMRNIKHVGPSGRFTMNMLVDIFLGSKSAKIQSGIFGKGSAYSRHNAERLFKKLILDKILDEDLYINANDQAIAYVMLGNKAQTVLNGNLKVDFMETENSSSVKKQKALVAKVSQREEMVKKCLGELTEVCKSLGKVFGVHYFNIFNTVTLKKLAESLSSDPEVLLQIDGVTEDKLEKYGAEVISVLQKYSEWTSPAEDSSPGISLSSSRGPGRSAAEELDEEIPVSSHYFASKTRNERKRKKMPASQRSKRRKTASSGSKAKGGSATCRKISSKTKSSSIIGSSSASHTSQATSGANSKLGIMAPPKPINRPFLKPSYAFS
Chain of ATP-dependent DNA helicase Q1 (Homo sapiens) (P46063 whole entry, looked up): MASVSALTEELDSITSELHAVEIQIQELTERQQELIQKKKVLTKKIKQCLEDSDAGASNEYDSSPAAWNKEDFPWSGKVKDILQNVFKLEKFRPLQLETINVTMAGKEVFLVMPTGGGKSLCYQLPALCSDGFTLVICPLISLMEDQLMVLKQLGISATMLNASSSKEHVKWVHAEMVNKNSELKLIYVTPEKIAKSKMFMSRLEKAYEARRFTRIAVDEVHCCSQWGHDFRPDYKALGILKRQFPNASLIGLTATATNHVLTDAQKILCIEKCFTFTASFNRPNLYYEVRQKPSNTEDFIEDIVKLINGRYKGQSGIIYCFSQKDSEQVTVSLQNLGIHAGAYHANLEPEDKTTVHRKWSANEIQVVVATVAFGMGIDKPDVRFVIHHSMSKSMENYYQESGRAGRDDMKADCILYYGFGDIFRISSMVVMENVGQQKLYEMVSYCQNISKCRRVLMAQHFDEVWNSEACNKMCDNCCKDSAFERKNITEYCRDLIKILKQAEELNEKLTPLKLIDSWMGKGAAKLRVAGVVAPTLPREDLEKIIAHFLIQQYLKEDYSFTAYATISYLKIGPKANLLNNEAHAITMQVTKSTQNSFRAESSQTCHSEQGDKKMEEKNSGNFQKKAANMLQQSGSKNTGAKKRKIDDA
Chain of Tumor susceptibility gene 101 protein (Homo sapiens) (Q99816 whole entry, looked up, the tested form may be a part): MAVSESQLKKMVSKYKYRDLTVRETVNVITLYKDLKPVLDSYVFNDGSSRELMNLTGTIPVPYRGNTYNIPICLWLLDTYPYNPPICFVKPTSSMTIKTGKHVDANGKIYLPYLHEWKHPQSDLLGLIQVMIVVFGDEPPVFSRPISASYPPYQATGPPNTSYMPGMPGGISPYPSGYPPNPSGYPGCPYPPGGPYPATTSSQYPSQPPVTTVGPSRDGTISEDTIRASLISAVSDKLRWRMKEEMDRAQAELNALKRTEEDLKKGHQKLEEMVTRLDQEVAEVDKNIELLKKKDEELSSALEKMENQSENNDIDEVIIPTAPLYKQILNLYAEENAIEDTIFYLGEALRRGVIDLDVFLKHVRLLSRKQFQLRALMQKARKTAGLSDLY
Chain of ATP-dependent 6-phosphofructokinase (Trypanosoma brucei brucei) (O15648 whole entry, looked up): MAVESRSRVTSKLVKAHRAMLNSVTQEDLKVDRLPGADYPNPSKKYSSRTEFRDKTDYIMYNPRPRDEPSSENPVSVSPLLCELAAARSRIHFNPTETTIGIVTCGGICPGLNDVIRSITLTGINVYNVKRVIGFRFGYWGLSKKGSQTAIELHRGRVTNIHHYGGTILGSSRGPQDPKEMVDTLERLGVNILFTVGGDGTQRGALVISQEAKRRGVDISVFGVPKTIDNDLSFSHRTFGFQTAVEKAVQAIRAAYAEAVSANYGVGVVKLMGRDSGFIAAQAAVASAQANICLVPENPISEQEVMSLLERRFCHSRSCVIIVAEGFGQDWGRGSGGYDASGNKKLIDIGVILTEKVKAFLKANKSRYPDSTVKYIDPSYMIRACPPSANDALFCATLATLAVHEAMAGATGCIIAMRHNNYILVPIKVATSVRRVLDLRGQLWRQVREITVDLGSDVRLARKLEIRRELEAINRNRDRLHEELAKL

Turning to `C[C@]12C=CC(=O)C=C1CC[C@H]1[C@@H]3C[C@@H](O)[C@](O)(C(=O)CO)[C@@]3(C)C[C@H](O)[C@@]12F`, the Potency entry in [1], in test [4], in [5], in [6], in [7] and in test [9] was “inactive” throughout. For the same molecule, the Potency entry in test [13] and in test [14] was “inactive” in each case. Moreover, the call in test [2], in [3], in test [8], in test [10], in test [11] and in test [12] was inactive. The molecule was called inactive in test [15].
Consider `COCC(=O)O[C@]1(CCN(C)CCCc2nc3ccccc3[nH]2)CCc2cc(F)ccc2[C@@H]1C(C)C`, for which the Potency in test [1] is 5.01 µM (active); in test [5] it was 10.4 µM (active); in [14], 5.86 µM (active). Also, the Potency entry in [16], in [17] and in test [9] was “inactive” throughout. The molecule was called inactive in test [8], in test [10], in test [11], in [12] and in [15].
Take `CCNC(=O)N1CCN(CCCC(c2ccc(F)cc2)c2ccc(F)cc2)CC1`: the Potency in test [1] was 1.12 µM (active); in test [13], 1.65 µM (active); in test [14], 2.94 µM (active). Further, the molecule was classed as inactive in [2], in test [3], in test [8], in test [10], in test [11] and in test [12]. The Potency result in test [4], in test [5], in [7], in test [9] and in test [18] was “inactive” in each case.
Turning to `c1cc(CN2CCCCC2)cc(OCCCNc2nc3ccccc3s2)c1`, the Potency in test [1] was 11.2 µM (active); in test [6], 16.5 µM (active); in [13] it was 2.94 µM (active); in test [14], 8.28 µM (active). For the same molecule, the Potency result in test [16], in test [17], in test [4] and in [9] was “inactive” in each case. In addition, the molecule was called inactive in test [3], in [8], in test [10], in test [11] and in test [15].
`OCCN1CCN(CC/C=C2/c3ccccc3Sc3ccc(C(F)(F)F)cc32)CC1`: the Potency is 5.01 µM (active) in test [1], 12.6 µM (active) in test [7], 6.57 µM (active) in test [13] and 8.28 µM (active) in test [14]. The call in [2], in test [8], in [10], in [11] and in test [15] was inactive. In addition, the Potency entry in test [17], in test [5] and in [9] was “inactive” in each case.
As for `O=C(CCCN1CCC(O)(c2cccc(C(F)(F)F)c2)CC1)c1ccc(F)cc1`, the Potency was 10 µM (active) in [1], 13.1 µM (active) in [6], 9.28 µM (active) in test [13] and 13.1 µM (active) in [14]. Moreover, the Potency result in test [16], in [17], in test [4], in [7], in [9] and in test [18] was “inactive” throughout. Moreover, the molecule was classed as inactive in test [3], in test [8], in test [10], in test [11] and in test [15].
As for `CN(C)CCN(Cc1cccs1)c1ccccn1`, the Potency entry in [1], in test [16], in test [17], in test [4], in test [5] and in test [6] was “inactive” each time. Moreover, the Potency entry in test [7], in [9], in [18], in [13] and in test [14] was “inactive” each time. Besides, the result in test [3], in test [8], in test [10], in test [11], in test [12] and in [15] was inactive.
